Data on 15 compounds can be found in PubChem BioAssay.

The structures appear in SMILES notation. For part of these data: Entries with a potency or affinity are not part of this list. Active and inactive are the calls of the source. Unless noted, the rule behind the calls is not given here.

Experiment [1] has as its target Cell division control protein 42 homolog (Homo sapiens) (UniProt P60953). The experiment is described as follows: inhibition of fluorescent GTP binding to constitutively active Cdc42 – biochemical, multiplex bead flow cytometry, Bodipy-FL-GTP, dose response (AID 1333;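 active = fitted half-maximal concentration within the tested dose range, moderate curve steepness, a statistically real signal drop, and little compound fluorescence or tag-binding interference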).
The target is the same in experiment [2]. The experiment is described as follows: inhibition of fluorescent GTP binding to wildtype Cdc42 – biochemical, multiplex bead flow cytometry, Bodipy-FL-GTP, dose response (AID 1334;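 active = fitted half-maximal concentration within the tested range, moderate curve steepness, significant signal drop, and little compound fluorescence or bead-linkage interference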). Conditions: bead-based flow cytometry, Bodipy-FL-GTP binding to GST-Cdc42; at 100 µM (top of the series) unless noted.
In experiment [3] the target is GTPase HRas (Homo sapiens) (UniProt P01112). The experiment is described as follows: Ras wt fluorescent GTP loading blockade – biochemical, wildtype, multiplex bead flow cytometry, dose response (AID 1335;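 active = fitted half-maximal concentration within 10 nM to 100 µM, steepness 0.5 to 2, significant signal drop, low assay interference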). The note with it: bead-based flow cytometry, Bodipy-GTP binding to GST-Ras; at 100 µM (top of the series) unless noted. (In general: In flow cytometry, cells or beads pass a laser one at a time.)

Experiment [4] concerns Ras-related protein Rab-7a (dog), GTP binding. Description: blockers of fluorescent GTP binding to Rab7 – biochemical, wildtype, multiplex bead flow cytometry, dose response (AID 1336).
Experiment [5] addresses Ras-related C3 botulinum toxin substrate 1 (Homo sapiens) (UniProt P63000). The experiment is described as follows: inhibition of wildtype Rac1 nucleotide loading – biochemical, multiplex bead flow cytometry, dose response (AID 1340;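 active = dose curve with midpoint inside tested range, moderate steepness, plateau gap beyond fit error, low compound glow and bead-link interference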). The note with it: GST-Rac1 beads, Bodipy-FL-GTP binding; at 100 µM (top of the series) unless noted.
In experiment [6] the target is GTPase HRas (Homo sapiens) (UniProt P01112). The experiment is described as follows: blockade of GTP loading onto mutant Ras – biochemical, activated mutant, multiplex bead flow cytometry, dose response (AID 1341;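 active = dose-response curve with midpoint inside the tested range, moderate steepness, significant amplitude and little compound fluorescence or bead-attachment interference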;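 note: GST-tagged constitutively activated Ras mutant immobilized on beads and multiplexed with other GTPases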).

Sequence of GTPase HRas (Homo sapiens) (P01112 whole entry, looked up): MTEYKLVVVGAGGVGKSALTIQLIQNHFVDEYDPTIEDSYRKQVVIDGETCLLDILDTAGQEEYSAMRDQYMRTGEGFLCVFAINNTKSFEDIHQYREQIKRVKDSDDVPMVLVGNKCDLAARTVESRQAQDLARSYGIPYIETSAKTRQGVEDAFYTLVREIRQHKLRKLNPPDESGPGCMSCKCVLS
Sequence of Cell division control protein 42 homolog (Homo sapiens) (P60953 whole entry, looked up): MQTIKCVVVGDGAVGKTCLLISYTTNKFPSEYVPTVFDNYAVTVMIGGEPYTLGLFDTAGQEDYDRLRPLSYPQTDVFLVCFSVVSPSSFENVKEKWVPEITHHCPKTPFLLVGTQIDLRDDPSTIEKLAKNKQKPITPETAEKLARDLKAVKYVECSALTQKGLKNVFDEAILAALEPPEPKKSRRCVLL

On to `CCN(CC)S(=O)(=O)c1ccc2c(c1)c(=O)c(C(=O)N1CCc3ccccc3C1)cn2C`, for which the result in experiment [1], in experiment [4] and in experiment [6] was inactive. Further, the fluorescence, percent of control (lower = inhibition) in experiment [2] turned out to be 96.7%. Besides, the GTP binding, percent of control in experiment [3] worked out at 172%. This compound also yielded a GTP binding signal, raw median fluorescence (lower = inhibition) (MCF (arbitrary fluorescence units)) in experiment [5] of 225.

Consider `COc1cccc(/C=C2\SC(=S)N(NC(=O)c3ccncc3)C2=O)c1`, for which the outcome in experiment [1], in experiment [4] and in experiment [6] was inactive. In experiment [2], this compound yielded a fluorescence, percent of control (lower = inhibition) of 26.6%. The compound further yielded a GTP binding, percent of control in experiment [3] of 63.7%. This compound registered a GTP binding signal, raw median fluorescence (lower = inhibition) (MCF (arbitrary fluorescence units)) in experiment [5] of 116.

For the compound `O=c1c2ccccc2nc2c3ccccc3c(Cl)nn12`, the outcome in experiment [1], in experiment [4] and in experiment [6] was inactive. Further, in experiment [2], the fluorescence, percent of control (lower = inhibition) was 36.6%. For the same compound, the GTP binding, percent of control in experiment [3] worked out at 83.1%. For the same compound, the GTP binding signal, raw median fluorescence (lower = inhibition) (MCF (arbitrary fluorescence units)) in experiment [5] was 213.

Consider `O=C(CCc1nc2ccccc2[nH]c1=O)OCC(=O)N1CCc2ccccc21`, for which the compound was classed as inactive in experiment [1], in experiment [4] and in experiment [6]. This compound returned a fluorescence, percent of control (lower = inhibition) in experiment [2] of 36.8%. The GTP binding, percent of control in experiment [3] was 82.6%. For the same compound, the GTP binding signal, raw median fluorescence (lower = inhibition) (MCF (arbitrary fluorescence units)) in experiment [5] was determined as 280.

Regarding `COc1ccc(/C=N/n2c(N)c(S(=O)(=O)c3cccs3)c3nc4ccccc4nc32)cc1OC`, the result in experiment [1], in experiment [4] and in experiment [6] was inactive. The fluorescence, percent of control (lower = inhibition) in experiment [2] is 37.1%. In experiment [3], this compound showed a GTP binding, percent of control of 49.3%. The GTP binding signal, raw median fluorescence (lower = inhibition) (MCF (arbitrary fluorescence units)) in experiment [5] worked out at 118.

On to `COc1ccc2oc(COc3ccccc3)c(C(=O)O)c2c1`, for which the outcome in experiment [1], in experiment [4] and in experiment [6] was inactive. In experiment [2], this compound had a fluorescence, percent of control (lower = inhibition) of 59.6%. The compound also displayed a GTP binding, percent of control in experiment [3] of 87.3%. This compound also came in with a GTP binding signal, raw median fluorescence (lower = inhibition) (MCF (arbitrary fluorescence units)) in experiment [5] of 29.6.

For `Oc1c(C=Nc2ccccc2)sc(=S)n1Cc1ccccc1`, the compound was called inactive in experiment [1], in experiment [4] and in experiment [6]. Also, the fluorescence, percent of control (lower = inhibition) in experiment [2] was 34.6%. Further, the GTP binding, percent of control in experiment [3] stood at 75.7%. This compound also displayed a GTP binding signal, raw median fluorescence (lower = inhibition) (MCF (arbitrary fluorescence units)) in experiment [5] of 232.

In the case of `COCCCNc1nc(=S)[nH]c2cc(OC)c(OC)cc12`, the result in experiment [1], in experiment [4] and in experiment [6] was inactive. Moreover, the fluorescence, percent of control (lower = inhibition) in experiment [2] was 32.5%. In experiment [3], this compound registered a GTP binding, percent of control of 41.5%. Besides, the GTP binding signal, raw median fluorescence (lower = inhibition) (MCF (arbitrary fluorescence units)) in experiment [5] worked out at 99.

As to `Cc1c(NC(=O)CCN2C(=O)c3ccccc3C2=O)c(=O)n(-c2ccccc2)n1C`, the result in experiment [1], in experiment [4] and in experiment [6] was inactive. The fluorescence, percent of control (lower = inhibition) in experiment [2] amounted to 42.1%. The same compound yielded a GTP binding, percent of control in experiment [3] of 90.3%. In experiment [5], this compound showed a GTP binding signal, raw median fluorescence (lower = inhibition) (MCF (arbitrary fluorescence units)) of 322.

Regarding `O=C(COC(=O)/C=C/c1cccs1)Nc1ccc2ccccc2c1`, the result in experiment [1], in experiment [4] and in experiment [6] was inactive. Further, in experiment [2], the fluorescence, percent of control (lower = inhibition) came out at 43.2%. In addition, the GTP binding, percent of control in experiment [3] turned out to be 58.6%. This compound also had a GTP binding signal, raw median fluorescence (lower = inhibition) (MCF (arbitrary fluorescence units)) in experiment [5] of 183.

As to `O=c1c2ccccc2nc2c3ccccc3c(NCc3ccco3)nn12`, the outcome in experiment [1], in experiment [4] and in experiment [6] was inactive. Also, the fluorescence, percent of control (lower = inhibition) in experiment [2] came to 80.4%. Moreover, in experiment [3], the GTP binding, percent of control came to 122%. The GTP binding signal, raw median fluorescence (lower = inhibition) (MCF (arbitrary fluorescence units)) in experiment [5] amounted to 144.

As to `Cc1ccc(OCCn2cc(C(=O)O)c3ccccc32)cc1`, the compound was classed as inactive in experiment [1], in experiment [4] and in experiment [6]. This compound had a fluorescence, percent of control (lower = inhibition) in experiment [2] of 45.4%. The GTP binding, percent of control in experiment [3] stood at 96.7%. In experiment [5], the GTP binding signal, raw median fluorescence (lower = inhibition) (MCF (arbitrary fluorescence units)) is 280.

Regarding `Cc1cccc(NCc2ccc(O)c3ncccc23)c1C`, the compound was classed as inactive in experiment [1], in experiment [4] and in experiment [6]. In experiment [2], this compound showed a fluorescence, percent of control (lower = inhibition) of 39.8%. This compound also had a GTP binding, percent of control in experiment [3] of 84.4%. The compound also displayed a GTP binding signal, raw median fluorescence (lower = inhibition) (MCF (arbitrary fluorescence units)) in experiment [5] of 259.

As to `CC1=C(C#N)c2nc(N)c(C#N)c(C)c2/C1=C\c1ccc(-c2ccccc2C(=O)O)o1`, the compound was called inactive in experiment [1], in experiment [4] and in experiment [6]. This compound showed a fluorescence, percent of control (lower = inhibition) in experiment [2] of 30.1%. Moreover, the GTP binding, percent of control in experiment [3] turned out to be 74.4%. Also, the GTP binding signal, raw median fluorescence (lower = inhibition) (MCF (arbitrary fluorescence units)) in experiment [5] amounted to 159.

In the case of `O=C(O)c1ccc(COc2cccc3ccccc23)o1`, the result in experiment [1], in experiment [4] and in experiment [6] was inactive. The same compound returned a fluorescence, percent of control (lower = inhibition) in experiment [2] of 58.3%. This compound yielded a GTP binding, percent of control in experiment [3] of 89.1%. In experiment [5], the GTP binding signal, raw median fluorescence (lower = inhibition) (MCF (arbitrary fluorescence units)) is 31.9.
